# Test results as given in PubChem BioAssay (NCATS).
# Results filed as inconclusive are left out. A call without a number means that no potency is given here. Active and inactive are the calls of the source. Calls follow the shape of the dose curve; as a rule, active = well fitted inhibition curve with a large enough effect; inconclusive = small, poorly fitted or top-dose-only effect; inactive = no such curve, though single readings can be large or run the other way.
# Experiment: P-glycoprotein substrates identified in KB-3-1 adenocarcinoma cell line, qHTS therapeutic library screen (AID 1346986); also: nearly all actives have a fitted effect of over 60% in size;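 also: potency is for cytotoxicity meaning loss of cell viability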
# Settings: KB-3-1 parental cells viability, CellTiter-Glo, 72 h; series mostly up to 44.5 µM
# Procedure: The ATP-binding cassette transporters P-glycoprotein (P-gp) is known to limit brain penetration of many chemotherapy drugs. […] We used the CellTiter-Glo viability assay to test library compounds against the parental KB-3-1 human cervical adenocarcinoma cell line and the colchicine-selected sub-line KB-8-5-11 that over-expresses P-gp. KB-8-5-11 cells were also tested in the presence of a P-gp inhibitor (tariquidar) to assess reversability of transporter-mediated resistance. Of the tested compounds, a total of 90 P-gp substrates were identified including 55 newly identified P-gp substrates. Substrates were confirmed using an orthogonal killing assay against HEK-293 cells transfected with P-gp. As exemplars, we confirmed that AT7159 (cyclin-dependent kinase inhibitor); AT9283, (Janus kinase 2/3 inhibitor); ispinesib (kinesin spindle protein inhibitor); gedatolisib (PKI-587, phosphoinositide 3-kinase/mammalian target of rampamycin inhibitor); GSK-690693 (AKT inhibitor); and KW-2478 (heat shock protein 90 inhibitor) were substrates , and direct ATPase stimulation was assessed. ABCG2 was also found to confer high levels of resistance to AT9283, GSK-690693 and gedatolisib, while ispinesib, AT7519 and KW-2478 were weaker substrates.
# The HeLa derivative cell line, KB-3-1, and its colchicine-selected, P-gp-overexpressing subline, KB-8-5-11 were maintained in DMEM with 10% FCS and Pen/Strep with glutamine at 37 degree C in 5% CO2. For KB-8-5-11 cells, colchicine was added to the medium at a concentration of 100 ng/mL. HEK-293 cells transfected with empty vector (pcDNA) or vector containing human ABCB1 (MDR-19) or ABCG2 (R-5) have been described previously (Robey, Lin, Qiu, Chan & Bates, 2011) and were maintained in EMEM supplemented with 10% FCS, Pen/Strep and glutamine with 2 mg/ml G418 to select for the expression of the transporter. Cultures were confirmed to be free of mycoplasma infection using the MycoAlert Mycoplasma Detection Kit (Lonza, Walkersville, MD). For the screen, assay medium was identical to culture medium except for KB-8-5-11 where colchicine was excluded from the medium.
# All cell lines were plated into 1536-well plates at 500 cells/well in 5 uL media. Compounds were then pinned in dose-response using a 1536-head pin tool (Kalypsis, San Diego, CA) and plates were incubated at 37 degree C in 5% CO2 for an additional 72 h. CellTiter-Glo reagent (Promega) was dispensed into the wells, incubated for 5 min and luminescence was read on a ViewLux instrument (Perkin-Elmer). Cytotoxic compounds were defined as those that yielded a curve class of -1.1, -1.2, -2.1, -2.2, -2.3, or -2.4, a maximum response of >50% and an AC50 of < 10 uM. Cherry-picked hits from screening analysis were tested with both the KB pair of cell lines, and the pcDNA (empty vector control) and MDR-19 (P-gp overexpressing) pair were tested, in the absence and presence of tariquidar.
# Potency is read from the fitted curve at half-maximal effect.
row,Structure (SMILES),Potency
1,COc1cc(C(=O)OC(COCCC(C)C)CN2CCOCC2)cc(OC)c1OC (configuration not stated),inactive
2,COc1cc(NS(=O)(=O)c2ccc(N)cc2)nc(C)n1,inactive
3,CCN1C(=O)c2ccccc2C1Nc1ccc(OCCN2CCCCC2)cc1 (configuration not stated),inactive
4,O=C(O)Cc1ccccc1Oc1ccc(Cl)cc1Cl,inactive
5,C=CC[N+]1([C@H]2C[C@H]3[C@@H]4CC[C@H]5C[C@H](OC(C)=O)[C@@H](N6CCCCC6)C[C@]5(C)[C@H]4CC[C@]3(C)[C@H]2OC(=O)CC)CCCCC1,inactive
6,O=C(CCCCCCCCC#CI)Oc1ccccc1,inactive
7,CCOC(=O)c1ccc(OCCN2C[C@H](O)[C@@H](O)[C@H](O)[C@H]2CO)cc1,inactive
8,CN(C)C(=O)CNC(=O)Cc1ccccc1,inactive
9,Nc1ncnc2n[nH]c(Nc3ccc(F)cc3)c12,inactive
10,CCCCC(O)/C=C(C)/C=C/C=C/C(=O)N1CCCC1=O (configuration not stated),inactive
11,CC(=O)Nc1ccn(C2COC(COC(=O)c3ccccc3)O2)c(=O)n1 (configuration not stated),inactive
12,CO[C@]1(NC(=O)CSC(F)F)C(=O)N2C(C(=O)O)=C(CSc3nnnn3CCO)CO[C@H]21,inactive
13,CC(=O)O[C@@H]1C(=O)O[C@@H]2[C@H]1OC(=O)[C@@H]2OC(C)=O,inactive
14,CN(CC1(C)CCCO1)S(=O)(=O)c1ccc(Cl)c(S(N)(=O)=O)c1 (configuration not stated),inactive
15,Cn1cnc2c(NCc3ccccc3)nc(NCCO)nc21,inactive
16,CCCCCOc1ccc(C2SC(=O)NC2=O)cc1OCC (configuration not stated),inactive
17,CC(C)=CCNc1ncnc2c1ncn2[C@@H]1O[C@H](CO)[C@@H](O)[C@H]1O,5.8 µM (active)
18,CN(C)c1cc2c(Nc3ccc4c(cnn4Cc4ccccc4)c3)ncnc2cn1,inactive
19,CC(=O)OCC(=O)Nc1cc(C#N)cc(NC(=O)COC(C)=O)c1Cl,inactive
20,CC(C(=O)O)c1ccc(/C=C2\CCCCC2=O)cc1 (configuration not stated),inactive
21,CCOC(=O)c1ccc(NC(=O)CN2CCCCC2)cc1,inactive
22,CO/N=C(/C(=O)N[C@@H]1C(=O)N2C(C(=O)O)=C(Cn3nnc(C)n3)CS[C@H]12)c1csc(N)n1,inactive
